Experiment [1] deals with Aldehyde dehydrogenase, mitochondrial (Homo sapiens) (UniProt P05091). The experiment in a line: qHTS for Inhibitors of the Aldehyde Dehydrogenase Family (ALDH2) Primary screen (AID 2061308). Note: nearly all actives have a fitted effect of over 55% in size. The conditions noted are these: ALDH2 enzyme inhibition qHTS, 1536-well; series mostly up to 56 µM. (Quantitative high-throughput screening tests each substance at several concentrations.)

Experiment [2] deals with Retinaldehyde dehydrogenase 3 (Homo sapiens) (UniProt P47895). The experiment in a line: qHTS for Inhibitors of the Aldehyde Dehydrogenase Family (ALDH1A3) Primary screen (AID 2061315). Conditions: ALDH inhibition qHTS; series mostly up to 56 µM.

Inconclusive results are not listed. Where a call stands in place of a potency, no number is given. Calls of active or inactive are those of the source. Calls come from the whole dose curve; as a rule, active = well fitted curve in the direction sought with a large enough effect; inconclusive = small, poorly fitted or top-dose-only effect, or another doubt; inactive = no such curve, though single readings can be large; an effect the other way counts as inactive or inconclusive.

Regarding `Nc1ccc2c(=O)n3nc(Nc4ccc5c(c4)CCC5)sc3nc2c1`, the Potency entry in experiment [1] and in experiment [2] was “inactive” in each case.

As to `COc1cccc(C2c3c(ncn(-c4cccc(F)c4)c3=N)Oc3ccc4ccccc4c32)c1` (stereo not given), the Potency entry in experiment [1] and in experiment [2] was “inactive” in each case.

Consider `Cc1ccc(C(=O)NCC(=O)OC(C(=O)Nc2cc(C(F)(F)F)ccc2Cl)c2ccccc2)cc1` (stereo not given), for which the Potency entry in experiment [1] and in experiment [2] was “inactive” throughout.

Take `COc1ccccc1C(=O)NCCc1nc2ccccc2n1CCOc1ccc(C)cc1`: the Potency result in experiment [1] and in experiment [2] was “inactive” throughout.

Consider `N#Cc1nc(Nc2cc(F)cc(F)c2)nc(NC2CCCC2)n1`, for which the Potency entry in experiment [1] and in experiment [2] was “inactive” throughout.

In the case of `O=C(O)c1ccc2c(c1)C(=O)N([C@H](Cc1ccccc1)C(=O)O)C2=O`, the Potency entry in experiment [1] and in experiment [2] was “inactive” throughout.

Take `CCOC(=O)C1CCN(C(=O)C2(NC(=O)Nc3ccccc3Cl)CC2)CC1`: the Potency entry in experiment [1] and in experiment [2] was “inactive” each time.

With `Cc1noc(C)c1-c1ccc2ncnc(NCc3ccc(C(F)(F)F)cc3)c2c1`, the Potency entry in experiment [1] and in experiment [2] was “inactive” each time.

For `CC(C)c1cc(C(C)C)c(S(=O)(=O)Nc2cccc3cccnc23)c(C(C)C)c1`, the Potency result in experiment [1] and in experiment [2] was “inactive” in each case.

Consider `O=C(Nc1cncc(-c2cccnc2)c1)c1cccs1`, for which the Potency entry in experiment [1] and in experiment [2] was “inactive” throughout.

In the case of `Cc1nc(N2CCOCC2)c2nc(-c3ccccc3)n(CC3CCN(C)CC3)c2n1`, the Potency result in experiment [1] and in experiment [2] was “inactive” throughout.

In the case of `Cn1nnnc1Sc1ncnc2scc(-c3ccccc3Br)c12`, the Potency entry in experiment [1] and in experiment [2] was “inactive” each time.

For the compound `O=C(Nc1ccc(C(=O)Nc2nccs2)cc1)c1ccc2ccccc2c1`, the Potency result in experiment [1] and in experiment [2] was “inactive” throughout.

With `N#Cc1ccc(-c2csc(N3CCC(C(N)=O)CC3)n2)cc1`, the Potency result in experiment [1] and in experiment [2] was “inactive” in each case.

For `Cc1ccnc(NC(=S)N2CCN(c3cc(C(F)(F)F)cc(C(F)(F)F)c3)CC2)c1`, the Potency entry in experiment [1] and in experiment [2] was “inactive” each time.

The record behind these values is PubChem BioAssay (NCATS).
